Test results taken from PubChem BioAssay (EPA / NIEHS).
The source made the active and inactive calls. How the source made its calls: active means hit-call score of the fitted dose curve at least 0.9, where 1 is the maximum; inactive means score below 0.9.

Key:
[1] = read-out: Vascular cell adhesion molecule 1 (VCAM1), VCAM1 (gene 7412); experiment: BSK_hDFCGF_VCAM1: BioMAP Diversity Plus: hDFCGF Assay for Vascular cell adhesion molecule 1 (VCAM1) Biomarker Activity (AID 2283065); details: primary human foreskin fibroblasts; actives raise or lower the signal;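 on AC50: VCAM-1 protein level quantified by ELISA after 24 h chemical exposure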
Method in brief: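 Measured after 24 h chemical treatment of primary human skin fibroblasts, VCAM-1 was detected by ELISA and concentration-response analysed in both directions versus DMSO vehicle.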

[2] = read-out: Plasminogen activator inhibitor-1 (PAI1), SERPINE1 (gene 5054); experiment: BSK_hDFCGF_PAI1: BioMAP Diversity Plus: hDFCGF Assay for Plasminogen activator inhibitor-1 (PAI1) Biomarker Activity (AID 2283066); details: primary human foreskin fibroblasts; actives raise or lower the signal
Method in brief: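 Human skin fibroblast cultures receive chemical for 24 h before PAI-1 is measured by ELISA; signal changes are fitted bidirectionally against DMSO-treated wells.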

[3] = read-out: Intercellular Adhesion Molecule 1 (ICAM1), ICAM1 (gene 3383); experiment: BSK_KF3CT_ICAM1: BioMAP Diversity Plus: KF3CT Assay for Intercellular Adhesion Molecule 1 (ICAM1) Biomarker Activity (AID 2283067); details: primary human keratinocytes with fibroblasts; actives raise or lower the signal
Method in brief: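 Bidirectional curve fitting against a DMSO baseline was applied to ICAM-1 ELISA signal from primary human skin co-cultures harvested 24 h after treatment, with SRB staining of parallel wells for overt cytotoxicity.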

[4] = read-out: Interferon-gamma inducible Protein 10 (IP10), CXCL10 (gene 3627); experiment: BSK_KF3CT_IP10: BioMAP Diversity Plus: KF3CT Assay for Interferon-gamma inducible Protein 10 (IP10) Biomarker Activity (AID 2283068); details: primary human keratinocytes with fibroblasts; actives raise or lower the signal
Method in brief: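 In a primary skin co-culture of keratinocytes and fibroblasts, IP-10 is quantified by ELISA at 24 h after dosing. SRB staining of parallel wells monitors overt toxicity. Curves are fitted both directions against DMSO.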

[5] = BSK_KF3CT_SRB: Viability Assessment in the BioMAP Diversity Plus: KF3CT Assay (AID 2283069); details: primary human keratinocytes with fibroblasts;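 further: total protein by sulforhodamine B staining as a cytotoxicity measure; read 24 h after compound addition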
Method in brief: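 Cytotoxicity was gauged by SRB staining (0.1% SRB, 10% TCA fixation, 560 nm) of parallel cultures at 24 h. The cells were primary human skin keratinocytes co-cultured with fibroblasts, and activity was fitted in both directions against DMSO.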

[6] = read-out: Interleukin-1 alpha (IL1a), IL1A (gene 3552); experiment: BSK_KF3CT_IL1a: BioMAP Diversity Plus: KF3CT Assay for Interleukin-1 alpha (IL1a) Biomarker Activity (AID 2283070); details: primary human keratinocytes with fibroblasts; actives raise or lower the signal
Method in brief: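 IL-1a was detected by ELISA 24 h after chemical treatment of a co-culture of human skin keratinocytes and foreskin fibroblasts. Gain or loss of signal was fitted against the DMSO baseline.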

[7] = read-out: TIMP metallopeptidase inhibitor 2 (TIMP2), TIMP2 (gene 7077); experiment: BSK_KF3CT_TIMP2: BioMAP Diversity Plus: KF3CT Assay for TIMP metallopeptidase inhibitor 2 (TIMP2) Biomarker Activity (AID 2283071); details: primary human keratinocytes with fibroblasts; actives raise or lower the signal
Method in brief: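 Measurements come from ELISA detection of TIMP-2 at 24 hours in a dosed human keratinocyte and foreskin fibroblast co-culture. DMSO serves as negative control and baseline.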

[8] = read-out: Transforming growth factor beta 1 (TGFb1), TGFB1 (gene 7040); experiment: BSK_KF3CT_TGFb1: BioMAP Diversity Plus: KF3CT Assay for Transforming growth factor beta 1 (TGFb1) Biomarker Activity (AID 2283072); details: primary human keratinocytes with fibroblasts; actives raise or lower the signal
Method in brief: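 TGF-b1 ELISA on a 24 h dosed co-culture of human keratinocytes and foreskin fibroblasts; cytotoxicity tracked in parallel cultures by SRB staining.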

[9] = read-out: C-C motif chemokine 2 (Homo sapiens) (UniProt P13500); experiment: BSK_KF3CT_MCP1: BioMAP Diversity Plus: KF3CT Assay for Monocyte Chemoattractant Protein 1 (MCP1/CCL2) Biomarker Activity (AID 2283073); details: primary human keratinocytes with fibroblasts; actives raise or lower the signal
Method in brief: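 Biomarker MCP-1 is measured by ELISA in primary human keratinocytes co-cultured with foreskin fibroblasts, 24 h after chemical treatment; DMSO serves as the negative control and activity baseline.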

[10] = read-out: Matrix Metallopeptidase 9 (MMP9), MMP9 (gene 4318); experiment: BSK_KF3CT_MMP9: BioMAP Diversity Plus: KF3CT Assay for Matrix Metallopeptidase 9 (MMP9) Biomarker Activity (AID 2283074); details: primary human keratinocytes with fibroblasts; actives raise or lower the signal;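 on AC50: MMP9 protein level quantified by ELISA in the co-culture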
Method in brief: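 MMP-9 quantified by ELISA after 24 h chemical treatment of primary human skin keratinocyte/fibroblast co-cultures; gain or loss fitted against DMSO, with parallel SRB staining (0.1% SRB, 560 nm) for overt cytotoxicity.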

[11] = read-out: urokinase plasminogen activator (uPA), PLAU (gene 5328); experiment: BSK_KF3CT_uPA: BioMAP Diversity Plus: KF3CT Assay for urokinase plasminogen activator (uPA) Biomarker Activity (AID 2283075); details: primary human keratinocytes with fibroblasts; actives raise or lower the signal
Method in brief: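 ELISA read-out of uPA 24 h after dosing human skin keratinocytes co-cultured with foreskin fibroblasts. Signal change fitted both ways relative to DMSO; sulforhodamine B on parallel cultures marks overt cytotoxicity.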

CD40, CD40 (gene 958) = experiment: BSK_LPS_CD40: BioMAP Diversity Plus: LPS Assay for CD40 Biomarker Activity (AID 2283076); details: primary human HUVEC with PBMC; actives raise or lower the signal
Method in brief: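 Using a multiplexed primary human co-culture (umbilical vein endothelium plus PBMC), CD40 was read by ELISA 24 h after dosing, with cytotoxicity tracked by sulforhodamine B staining of parallel cultures and activity fitted bidirectionally versus DMSO.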

[12] = read-out: E-selectin (Homo sapiens) (UniProt P16581); experiment: BSK_LPS_Eselectin: BioMAP Diversity Plus: LPS Assay for Eselectin Biomarker Activity (AID 2283077); details: primary human HUVEC with PBMC; actives raise or lower the signal
Method in brief: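 Dose chemical onto LPS-driven HUVEC/PBMC co-culture; after 24 h, run ELISA for E-selectin; fit up- and down-going responses relative to DMSO control.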

[13] = read-out: Interleukin-8 (IL8), CXCL8 (gene 3576); experiment: BSK_LPS_IL8: BioMAP Diversity Plus: LPS Assay for Interleukin-8 (IL8) Biomarker Activity (AID 2283078); details: primary human HUVEC with PBMC; actives raise or lower the signal
Method in brief: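 In this LPS system, chemical-treated human umbilical vein endothelium/PBMC co-cultures were harvested at 24 h for IL-8 ELISA.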

[14] = BSK_LPS_SRB: Viability Assessment in the BioMAP Diversity Plus: LPS Assay (AID 2283079); details: primary human HUVEC with PBMC;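 further: total protein by sulforhodamine B absorbance as a cytotoxicity measure; measured one day after compound addition; fitted in both directions against DMSO so loss or gain of signal counts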
Method in brief: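 Cytotoxicity endpoint in human endothelial–PBMC co-culture: 24 h exposure, then SRB (0.1%) staining, 560 nm read.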

[15] = read-out: Interleukin-1 alpha (IL1a), IL1A (gene 3552); experiment: BSK_LPS_IL1a: BioMAP Diversity Plus: LPS Assay for Interleukin-1 alpha (IL1a) Biomarker Activity (AID 2283080); details: primary human HUVEC with PBMC; actives raise or lower the signal
Method in brief: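 Primary human HUVEC and PBMC co-culture stimulated with LPS is dosed and harvested at 24 h. Both increases and decreases in ELISA-measured IL-1a are scored relative to DMSO.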

[16] = read-out: Monocyte Chemoattractant Protein-1 (MCP1), CCL2 (gene 6347); experiment: BSK_LPS_MCP1: BioMAP Diversity Plus: LPS Assay for Monocyte Chemoattractant Protein-1 (MCP1) Biomarker Activity (AID 2283081); details: primary human HUVEC with PBMC; actives raise or lower the signal;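 on AC50: secreted MCP-1 protein quantified by ELISA in culture supernatant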
Method in brief: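 Values derive from bidirectional fitting against DMSO of ELISA-measured MCP-1 in a human primary endothelial and mononuclear cell co-culture, 24 h after chemical addition under LPS activation.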

[17] = BSK_LPS_PGE2: BioMAP Diversity Plus: LPS Assay for Prostaglandin E2 (PGE2) Biomarker Activity (AID 2283082); details: primary human HUVEC with PBMC; actives raise or lower the signal;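 on AC50: secreted prostaglandin E2 measured by ELISA in LPS-stimulated co-culture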
Method in brief: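 Primary human endothelial cells and blood mononuclear cells, co-cultured with LPS, receive test chemical; PGE2 ELISA follows at 24 h, with SRB-stained parallel cultures flagging cytotoxicity.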

[18] = read-out: Tissue Factor, F3 (gene 2152); experiment: BSK_LPS_TissueFactor: BioMAP Diversity Plus: LPS Assay for Tissue Factor Biomarker Activity (AID 2283084); details: primary human HUVEC with PBMC; actives raise or lower the signal
Method in brief: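 Read-out: CD142 ELISA, 24 h. System: LPS-driven human endothelial/PBMC co-culture. Analysis: up- or down-signal fitted against DMSO.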

[19] = read-out: Macrophage colony-stimulating factor (MCSF), CSF1 (gene 1435); experiment: BSK_LPS_MCSF: BioMAP Diversity Plus: LPS Assay for Macrophage colony-stimulating factor (MCSF) Biomarker Activity (AID 2283083); details: primary human HUVEC with PBMC; actives raise or lower the signal
Method in brief: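 Bidirectional fit versus DMSO of ELISA-measured M-CSF in co-cultured human umbilical vein endothelial cells and PBMC, sampled 24 h after dosing.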

Measured: AC50

Chain of E-selectin (Homo sapiens) (P16581 whole entry, looked up): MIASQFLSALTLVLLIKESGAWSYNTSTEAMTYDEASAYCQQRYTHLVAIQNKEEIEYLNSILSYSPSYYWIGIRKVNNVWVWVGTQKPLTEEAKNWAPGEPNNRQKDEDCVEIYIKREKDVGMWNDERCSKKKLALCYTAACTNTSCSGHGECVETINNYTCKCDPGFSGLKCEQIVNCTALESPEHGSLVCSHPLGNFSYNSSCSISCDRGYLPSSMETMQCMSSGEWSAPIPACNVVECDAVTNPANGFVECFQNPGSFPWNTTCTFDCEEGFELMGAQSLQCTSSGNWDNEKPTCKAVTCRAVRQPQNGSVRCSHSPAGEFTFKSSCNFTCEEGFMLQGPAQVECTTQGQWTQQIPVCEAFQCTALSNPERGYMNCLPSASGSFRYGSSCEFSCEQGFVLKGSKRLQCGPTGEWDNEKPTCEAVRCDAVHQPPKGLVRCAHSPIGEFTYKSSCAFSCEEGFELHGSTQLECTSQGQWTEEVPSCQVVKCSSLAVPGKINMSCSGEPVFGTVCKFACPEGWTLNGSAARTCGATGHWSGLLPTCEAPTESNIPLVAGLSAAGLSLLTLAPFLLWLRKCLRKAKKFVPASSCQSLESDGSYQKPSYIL

ClC1(Cl)C2(Cl)C3(Cl)C4(Cl)C(Cl)(Cl)C5(Cl)C3(Cl)C1(Cl)C5(Cl)C24Cl (stereo unspecified)
active: [17] 0.148 µM
not listed: [19]
inactive: all other assays above

CCC(C)(C)c1ccc(O)c(C(C)(C)CC)c1
inactive: [17]
active: [1] 9.33 µM | [2] 7.87 µM | [3] 11.7 µM | [4] 9.69 µM | [5] 7.84 µM | [6] 9.89 µM | [7] 9.47 µM | [8] 8.12 µM | [9] 10.6 µM | [10] 10.3 µM | [11] 7.77 µM | CD40, CD40 (gene 958) 13.6 µM | [12] 27 µM | [13] 28.1 µM | [14] 15 µM | [15] 14.3 µM | [16] 25.1 µM | [18] 15.9 µM

CCNc1nc(NC(C)(C)C)nc(SC)n1
active: [6] 20 µM | [7] 20 µM
inactive: all other assays above

CCOP(=S)(OCC)SCCS(=O)(=O)CC
not listed: [19]
inactive: all other assays above

COC(=O)c1sccc1S(=O)(=O)NC(=O)Nc1nc(C)nc(OC)n1
not listed: [19]
inactive: all other assays above

CCCCCCCCC(=O)NCc1ccc(O)c(OC)c1
active: [2] 0.155 µM | [15] 0.1 µM | [17] 12.8 µM
inactive: all other assays above
